Shown are actives, neighbours in structure and some others; about 9.3% of the full set was active somewhere.
HCMV antiviral: human cytomegalovirus inhibition; HFF cells, HCMV-luciferase reporter, 72 h; stronger effect = lower value; activity change, negative = inhibition, % at 57.5 µM; hit rate 4.5% among 410,000; AID 1259415; in the data active = activity change below about -60%; inconclusive = no clear call, values can overlap the other calls; inactive = above about -39%
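Screen run at 2 compound doses on HFFs infected with reporter HCMV, MOI 1 PFU/cell. Luciferase activity from cell lysates at 72 h post infection gave inhibition relative to buffer-only and Salinomycin wells.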
HCV inh: blocks hepatitis C virus. Huh7.5.1 HCVcc-Cre infection, luciferase reporter, 44 h. Potency, µM (titrated, usually from 41.8 µM), without a hit: top-dose activity change, negative = inhibition, actives largely listed as inhibitors. hit rate 3.4% among 340,000. AID 651820; also: potency is read from the fitted curve at half-maximal effect
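Infectious HCVcc-Cre (~0.5 moi) was added to cells just after compound, with cells seeded 4 h earlier at 1,000 per well. Luciferase activity after 44 h culture reported infection; substrate was incubated 15 min at room temperature before reading.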
VACV Venus inh: vaccinia inhibition (Venus reporter); Vaccinia virus Venus reporter expression, fluorescence; Potency, µM (top dose mostly 36.5 µM), for inactives: at the highest dose activity change, negative = inhibition, most hits filed as inhibitors; hit rate 0.46% among 330,000; AID 720580; calls by dose curve; tested in A549 cells; also: potency is read from the fitted curve at half-maximal effect; nearly all actives have a fitted effect of over 30% in size
FMDV inh: antivirals against foot and mouth disease virus | FMDV antiviral cell-based qHTS | Potency, µM (doses to about 57.9 µM), inactives show at the top dose activity change, negative = inhibition, usual class: inhibitors | hit rate 1.2% among 410,000; calls by dose curve; tested in HEK293T cells; also: read-out not given here; potency is read from the fitted curve at half-maximal effect; nearly all actives have a fitted effect of over 45% in size
Sm TGR inh: S. mansoni TGR enzyme inhibition; Potency, µM (highest dose often 114 µM), inactives show at the highest dose activity change, negative = inhibition, most hits filed as inhibitors; hit rate 3% among 360,000; purified TGR, DTNB reduction, TNB absorbance 405 nm; Q962Y6; AID 485364; also: potency is read from the fitted curve at half-maximal effect; nearly all actives have a fitted effect of over 60% in size
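Kinetic colorimetric format: TGR-catalysed, NADPH-driven DTNB reduction monitored via TNB absorbance. Enzyme dispensed at 20 nM; compound exposure 15 min at room temperature before reaction start.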
Vaccinia mCherry: vaccinia inhibition (mCherry reporter); Vaccinia virus mCherry reporter infection, fluorescence; Potency, µM (series often up to 36.5 µM), without a hit: at the highest dose activity change, negative = inhibition, usual class: inhibitors; hit rate 0.63% among 310,000; calls by dose curve; tested in A549 cells; also: potency is read from the fitted curve at half-maximal effect; nearly all actives have a fitted effect of over 35% in size
Active calls of the source: *; i = inactive; ? = inconclusive; nt = no result shown; ! = not active in a repeat. Unless noted, calls follow the shape of the dose curve; as a rule, active = well fitted curve in the direction sought with a large enough effect; inconclusive = small, poorly fitted or top-dose-only effect, or another doubt; inactive = no such curve, though single readings can be large; an effect the other way counts as inactive or inconclusive. % is scaled to controls: 0 for no effect and ±100 for the full control effect.

SMILES	HCMV antiviral	HCV inh	VACV Venus inh	FMDV inh	Sm TGR inh	Vaccinia mCherry
CCC(Sc1nc2ccccc2c2nc(CCn3cncc3C)nn12)C(=O)Nc1cccc(OC)c1 (configuration not stated)	-10.3	nt	?	-1.1%	-3.5%	?
COc1ccc(CC(=O)Nc2nnc3n2CCS3)cc1	1.9	nt	-0.4%	-4.6%	0.1%	-3.1%
CCCN(CCC)CCNC(=O)CS(=O)Cc1nc(-c2ccc(OC)c(OC)c2)oc1C (configuration not stated)	0.4	nt	-7.7%	-1.0%	-27.9%	-5.1%
COc1cc(CNc2ccc(N3CCCCC3)cc2)ccc1OCC(=O)NC(C)(C)C	-86.1*	10µM*	15.2%	?	?	?
Cn1cc(/C=C/c2cc[n+](C)cc2)c2cc(Cl)ccc21	-101.5*	?	-3.3%	-16.4%	-4.4%	?
Cc1ccc(NC(=O)c2ccc3c(c2)OCO3)cc1S(=O)(=O)N1CCOCC1	-25.3	-15.4%	nt	-3.9%	1.3%	nt
COc1cccc(C(=O)Nc2nnc(-c3ccc(OC)cc3OC)s2)c1	?	10µM*	0.2%	10.8%	-1.5%	-2.8%
Cc1noc(C)c1COc1cccc(C(=O)Nc2ccc3c(c2)OCO3)c1	-30.0	-18.3%	nt	44.4%	-9.4%	nt
CCCOc1ccc(CN(C(=O)c2nc(SC(C)C)ncc2Cl)C2CCS(=O)(=O)C2)cc1 (configuration not stated)	-62.9*	nt	-1.6%	-26.9%	1.6%	-13.1%
O=C(Nc1cccc(Cl)c1)c1cccc(Oc2ccc([N+](=O)[O-])cc2Cl)c1	-88.9*	?	nt	?	-8.3%	nt
COc1cc2cc(C(=O)N3CC(COS(C)(=O)=O)c4ccc(O)cc43)[nH]c2c(OC)c1OC (configuration not stated)	nt	?	35.5µM*	6.31µM*	nt	?
Cc1nn(-c2ccccc2)c(N2CCCC2)c1/C=N/NC(=O)c1cc2ccccc2cc1O	2.0	?	-15.0%	39.8µM*	5.7%	-29.7%
O=C(C1CCN(C2CC(=O)N(c3cccc(Cl)c3)C2=O)CC1)N1CCCCCC1 (configuration not stated)	14.0	20.3%	-16.9%	-26.2%	14.1µM*	nt
COc1ccc(/C=C2\SC(=S)N(Cc3cccnc3)C2=O)cc1C	5.8	1.9%	5.0%	16.1%	-3.0%	-5.9%
CN(C)CCCN1C(=O)C(O)=C(C(=O)c2cc3ccccc3o2)C1c1ccccc1 (configuration not stated)	6.9	-11.2%	-10.3%	-8.9%	-28.7%	-3.5%
COc1ccc(C(C(=O)NCc2ccccc2)N(C(=O)c2snc(C(N)=O)c2N)C2CCCC2)cc1 (configuration not stated)	-2.9	-7.9%	-4.7%	-3.5%	12.7%	-8.5%
CCCn1c(SCC(=O)NC2CCCCC2)nnc1-c1cccnc1	-65.4*	9.3%	-16.1%	6.1%	0.7%	-1.2%
O=C(c1ccccc1F)N(Cc1ccc(F)cc1)C1CCS(=O)(=O)C1 (configuration not stated)	-16.9	10.9%	-23.2%	-8.3%	16.1%	nt
COc1ccc2c(c1)C(=O)CC(O)(C(F)F)O2 (configuration not stated)	?	13.3%	-8.1%	-3.0%	27.7%	-19.5%
CNC(=S)Nc1ccc([N+](=O)[O-])cc1C	1.0	?	-7.5%	-6.4%	10µM*	-11.0%
CCc1nc(N)c(C#N)c(-c2cccc3ccccc23)c1C	7.9	-2.7%	-20.9%	-9.6%	0.8%	-1.6%
COc1ccc(C(=O)CCNc2ccc3c(c2)OCCO3)cc1	46.8	-18.5%	nt	45.8%	14.1µM*	nt
O=C1C(Cc2ccccc2)Nc2ncnc(N3CCCCC3)c2N1Cc1ccc(Cl)cc1 (configuration not stated)	nt	-5.6%	-7.0%	-11.8%	?	-27.5%
CC(NC(=O)CNC(=O)C(Cc1ccccc1)NC(=O)OCc1ccccc1)C(N)=O (configuration not stated)	75.4	-4.7%	-7.3%	-9.3%	8.1%	i
CCOc1ccc2nc(SC3CC(=O)N(c4ccccc4)C3=O)sc2c1 (configuration not stated)	nt	19.1%	nt	16.9%	?	nt
SMILES	HCMV antiviral	HCV inh	VACV Venus inh	FMDV inh	Sm TGR inh	Vaccinia mCherry
COc1ccc(C(O)C(CC(=O)NCCCOC(C)C)C(=O)NCCCOC(C)C)cc1OC (configuration not stated)	-34.1	18.2%	-4.2%	-15.4%	-0.3%	i
COc1ccc(C(=O)NC(=S)NNC(=O)c2cnccn2)cc1	-84.9*	?	-13.8%	8.5%	-12.2%	-15.4%
C(=C\c1ccco1)/c1nc2ccccc2[nH]1	?	-10.0%	?	0.0%	3.16µM*	-23.4%
Cc1ccc(C[n+]2ccccc2)cc1	-2.3	4.47µM*	-25.6%	-21.4%	5.7%	i
CCOC(=O)C1(CC)NC(c2ccco2)C2C(=O)N(CC)C(=O)C21 (configuration not stated)	-21.5	5.6%	-16.2%	15.6%	0.0%	-20.8%
C[C@H]1CN=C(N(C)C)N1CC1CCC(C(C)(C)C)CC1 (some centres not stated)	-9.9	?	?	?	-1.0%	7.94µM*
c1cc(Nc2ncnc3sccc23)cc(-c2nnc3n2CCCCC3)c1	-32.9	10µM*	nt	-23.3%	-9.6%	nt
Cc1ccccc1-n1nc2c(c1NC(=O)c1ccc(S(=O)(=O)N(C)C)cc1)CSC2	104.4	6.7%	-17.7%	nt	?	-19.4%
CN1/C(=C/c2cccc[n+]2CCO)Sc2ccccc21	?	-15.3%	-1.3%	-15.9%	4.0%	i
CCC(=O)Nc1nc(C)c(-c2csc(Nc3ccc(C(=O)O)cc3)n2)s1	35.4	19.5%	-16.7%	6.0%	-24.9%	?
Cn1c(Cc2ccccc2)nnc1SCC(=O)c1cccs1	3.9	22.9%	-7.7%	-15.9%	-23.6%	-8.8%
O=C(NCc1ccc2c3c(cccc13)C(=O)N2)c1cccs1	9.4	9.7%	nt	-9.6%	10.4%	nt
CCc1ccccc1NC1=NCC(=O)N1C1CCCCC1	26.9	4.2%	-10.8%	-10.2%	1.7%	-2.7%
O=C(Nc1ccc(Nc2ccccc2)cc1)c1ccc(Cl)c([N+](=O)[O-])c1	-31.4	0.5%	nt	-20.4%	0.0%	nt
Cc1cc(-c2ccccc2)nc2cc(C(=O)NCc3ccco3)nn12	19.5	?	nt	7.0%	31.6µM*	nt
COc1cc(C#Cc2c(-c3cncn3C)n(C)c3ccc(-c4ccc(OC)nc4)cc23)cc(OC)c1	-4.6	-32.8%	28.2µM*	?	-6.2%	?
CN1CCCN(c2cc(-c3ccc4ccccc4c3)nc3ccnn23)CC1	-90.6*	nt	42.7%	0.0%	nt	8.2%
CSc1ncccc1C(=O)N1CCCC(CCC(=O)NCc2ccc(F)c(F)c2)C1 (configuration not stated)	-13.8	16.9%	-2.3%	0.7%	0.9%	-14.5%
Cc1c(NC2(C#N)CCCC2)c(=O)n(-c2ccccc2)n1C	nt	-3.8%	-4.2%	-2.5%	39.8µM*	-10.4%
C[C@@H]1CN([C@@H](C)CO)C(=O)CCCn2cc(nn2)CO[C@H]1CN(C)S(=O)(=O)c1cccc(C#N)c1	11.8	nt	-2.3%	-11.0%	nt	i

Screens from PubChem BioAssay.
